A short description of this experiment: fluorescence quenching of FAM-labeled RNA aptamer, dose response, artefact control for GRK2 aptamer inhibitor project, biochemical, flow cytometry, cherry pick 2 (AID 504819). As to conditions: Streptavidin beads, hits give high values. In general terms: In flow cytometry, cells or beads pass a laser one at a time.

The other results are listed elsewhere or left out. A number with no mark means an inactive call.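 How the source made its calls: active means compounds quenching the bead-bound labeled aptamer, with fluorescence dropping by more than 37 kMESF over the dose range; inactive means the rest.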

`COc1ccc(Cl)cc1NC(=O)CCS(=O)(=O)c1ccc(Br)cc1`: the change in fluorescence (kMESF span) was 1.4 kMESF.

Take `O=C(CCS(=O)(=O)c1ccc(Br)cc1)NCCc1ccc(Cl)cc1`: the change in fluorescence (kMESF span) is 2.5 kMESF.

The values are drawn from PubChem BioAssay AID504819 (NMMLSC, 2011).
